# Measured values as given in PubChem BioAssay (EPA / NIEHS).
# Calls of active or inactive are those of the source. How the source made its calls: active means hit-call score of the fitted dose curve at least 0.9, where 1 is the maximum; inactive means score below 0.9.
# Experiments:
# Conditions in all cases: mRNA level, 48 h; actives raise or lower the signal
# CYP4A11 (gene 1579) = assay: LTEA_HepaRG_CYP4A11: Life Technologies and Expression Analysis (LTEA) Assay for CYP4A11 using HepaRG (AID 2283486)
# Procedure, shortened: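 Differentiated HepaRG cells, 48 h after plating, exposed in duplicate for 48 h to 8 half-log concentrations up to 100 uM in 0.5% DMSO in serum-free induction medium. CYP4A11 mRNA measured by TaqMan qRT-PCR, normalized to ACTB, GAPDH and POLR2A.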
# [1] = read-out: Cytochrome P450 3A4 (Homo sapiens) (UniProt P08684); assay: LTEA_HepaRG_CYP3A4: Life Technologies and Expression Analysis (LTEA) Assay for CYP3A4 using HepaRG (AID 2283487)
# Procedure, shortened: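 HepaRG, 48 h exposure, 8-pt CRC from 100 uM (half-log), 0.5% DMSO, duplicates; serum-free induction medium. Readout: CYP3A4 mRNA, qRT-PCR, ACTB/GAPDH/POLR2A normalization. Bidirectional fit vs DMSO.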
# [2] = read-out: DNA damage-inducible transcript 3 (DDIT3), DDIT3 (gene 1649); assay: LTEA_HepaRG_DDIT3: Life Technologies and Expression Analysis (LTEA) Assay for DNA damage-inducible transcript 3 (DDIT3) using HepaRG (AID 2283488)
# Procedure, shortened: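 Cells are human HepaRG liver cells treated for 48 h with eight half-log concentrations up to 100 uM in 0.5% DMSO. Transcript levels come from qRT-PCR normalized to three housekeeping genes, with activity fitted in both directions relative to vehicle.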
# [3] = read-out: Pro-epidermal growth factor (Homo sapiens) (UniProt P01133); assay: LTEA_HepaRG_EGF: Life Technologies and Expression Analysis (LTEA) Assay for Epidermal growth factor (EGF) using HepaRG (AID 2283489)
# Procedure, shortened: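 HepaRG cells (~100,000/well, 48 h pre-culture) exposed in duplicate for 48 h in serum-free induction medium to 8 half-log concentrations up to 100 uM in 0.5% DMSO. EGF mRNA by qRT-PCR, normalized to ACTB/GAPDH/POLR2A; bidirectional fit versus DMSO.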
# [4] = read-out: Early growth response protein 1 (EGR1) transcription factor, EGR1 (gene 1958); assay: LTEA_HepaRG_EGR1: Life Technologies and Expression Analysis (LTEA) Assay for Early growth response protein 1 (EGR1) transcription factor using HepaRG (AID 2283490)
# Procedure, shortened: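 EGR1 transcript levels quantified by qRT-PCR (Fluidigm arrays) against three housekeeping genes after 48 h chemical exposure of HepaRG cells. Eight-point half-log series topping at 100 uM, 0.5% DMSO vehicle, analyzed for gain or loss.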
# [5] = read-out: Ezrin (EZR), EZR (gene 7430); assay: LTEA_HepaRG_EZR: Life Technologies and Expression Analysis (LTEA) Assay for Ezrin (EZR) using HepaRG (AID 2283491)
# Procedure, shortened: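 Read-out is EZR transcript level by qRT-PCR, normalized to three housekeeping genes and fitted bidirectionally against the DMSO control. Human HepaRG cells received test chemicals for 48 h at eight half-log concentrations up to 100 uM in 0.5% DMSO.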
# [6] = read-out: Cytochrome P450 3A7 (Homo sapiens) (UniProt P24462); assay: LTEA_HepaRG_CYP3A7: Life Technologies and Expression Analysis (LTEA) Assay for CYP3A7 using HepaRG (AID 2283492)
# Procedure, shortened: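 Differentiated HepaRG cells in serum-free induction medium exposed 48 h in duplicate to 8-point half-log series from 100 uM top in 0.5% DMSO. CYP3A7 mRNA by qRT-PCR, normalized to ACTB/GAPDH/POLR2A, bidirectional fit versus DMSO.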
# CYP3A5 (gene 1577) = assay: LTEA_HepaRG_CYP3A5: Life Technologies and Expression Analysis (LTEA) Assay for CYP3A5 using HepaRG (AID 2283493)
# Procedure, shortened: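 Human HepaRG hepatic cells receive 48 h chemical treatment at eight concentrations (half-log steps from 100 uM) in 0.5% DMSO. Expression of CYP3A5 is quantified by Fluidigm qRT-PCR and normalized to three reference genes.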
# [7] = read-out: Fatty Acid-Binding Protein 1 (FABP1), FABP1 (gene 2168); assay: LTEA_HepaRG_FABP1: Life Technologies and Expression Analysis (LTEA) Assay for Fatty Acid-Binding Protein 1 (FABP1) using HepaRG (AID 2283494)
# Procedure, shortened: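 FABP1 expression by TaqMan qRT-PCR, normalised to three housekeeping genes, in HepaRG cells after 48 h chemical treatment. Eight-point half-log series topping at 100 uM in 0.5% DMSO, duplicates; gain or loss fitted relative to vehicle.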
# [8] = read-out: Cytochrome P450 4A22 (Homo sapiens) (UniProt Q5TCH4); assay: LTEA_HepaRG_CYP4A22: Life Technologies and Expression Analysis (LTEA) Assay for Cytochrome P450 4A22 (CYP4A22) using HepaRG (AID 2283495)
# Procedure, shortened: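 Differentiated HepaRG cells in serum-free induction medium exposed 48 h in duplicate to eight half-log concentrations up to 100 uM in 0.5% DMSO. CYP4A22 mRNA quantified by TaqMan qRT-PCR, normalized to ACTB, GAPDH and POLR2A; bidirectional fit versus DMSO.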
# [9] = read-out: Cytochrome P450 7A1 (Homo sapiens) (UniProt P22680); assay: LTEA_HepaRG_CYP7A1: Life Technologies and Expression Analysis (LTEA) Assay for Cytochrome P450 7A1 (CYP7A1) using HepaRG (AID 2283496)
# Procedure, shortened: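 HepaRG, 48 h exposure, 8-pt half-log series from 100 uM, 0.5% DMSO vehicle, duplicates. Readout: TaqMan qRT-PCR mRNA vs three housekeeping genes; bidirectional curve fit against DMSO baseline.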
# [10] = read-out: Glutathione S-Transferase (GSTA2), GSTA2 (gene 2939); assay: LTEA_HepaRG_GSTA2: Life Technologies and Expression Analysis (LTEA) Assay for Glutathione S-Transferase (GSTA2) using HepaRG (AID 2283497)
# Procedure, shortened: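 GSTA2 transcript levels came from Fluidigm TaqMan qRT-PCR normalized to three housekeeping genes, fitted in both directions against DMSO. HepaRG cultures received chemicals for 48 h in serum-free induction medium (0.5% DMSO), 8 half-log concentrations up to 100 uM, duplicate.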
# [11] = read-out: Glutamate-cysteine ligase catalytic (GCLC), GCLC (gene 2729); assay: LTEA_HepaRG_GCLC: Life Technologies and Expression Analysis (LTEA) Assay for Glutamate-cysteine ligase catalytic (GCLC) using HepaRG (AID 2283498)
# Procedure, shortened: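 Expression by TaqMan qRT-PCR, normalized to three housekeeping genes (ACTB, GAPDH, POLR2A), with up- or down-regulation fitted against DMSO. HepaRG cells dosed in duplicate for 48 h with 8 half-log concentrations up to 100 uM, vehicle 0.5% DMSO.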
# [12] = read-out: growth arrest and DNA damage 45 (GADD45G), GADD45G (gene 10912); assay: LTEA_HepaRG_GADD45G: Life Technologies and Expression Analysis (LTEA) Assay for growth arrest and DNA damage 45 (GADD45G) using HepaRG (AID 2283499)
# Procedure, shortened: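 Differentiated human HepaRG cells, 48 h post-plating, exposed 48 h in serum-free induction medium to 8 half-log concentrations (top 100 uM, 0.5% DMSO) in duplicate. GADD45G mRNA measured by Fluidigm TaqMan qRT-PCR, normalized to ACTB, GAPDH, POLR2A; bidirectional fit versus DMSO.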
# [13] = read-out: Glutamate-cysteine ligase regulatory (GCLM), GCLM (gene 2730); assay: LTEA_HepaRG_GCLM: Life Technologies and Expression Analysis (LTEA) Assay for Glutamate-cysteine ligase regulatory (GCLM) using HepaRG (AID 2283500)
# Procedure, shortened: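 Endpoint is GCLM transcript level by qRT-PCR, normalized to three housekeeping genes, after 48 h chemical exposure of human HepaRG cells (0.5% DMSO vehicle, top 100 uM, half-log dilutions). Fitting was bidirectional relative to DMSO.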
# [14] = read-out: Glutathione S-transferase M3 (GSTM3), GSTM3 (gene 2947); assay: LTEA_HepaRG_GSTM3: Life Technologies and Expression Analysis (LTEA) Assay for Glutathione S-transferase M3 (GSTM3) using HepaRG (AID 2283501)
# Procedure, shortened: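 Differentiated human HepaRG cells were exposed in duplicate for 48 h in serum-free induction medium, 8 points from 100 uM top in half-log steps, 0.5% DMSO. GSTM3 mRNA was measured by TaqMan qRT-PCR, normalized to ACTB, GAPDH and POLR2A; bidirectional fit versus DMSO.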
# [15] = read-out: Heat shock 70 kDa protein 1 (HSPA1A), gene 3303; assay: LTEA_HepaRG_HSPA1A: Life Technologies and Expression Analysis (LTEA) Assay for Heat shock 70 kDa protein 1 (HSPA1A) using HepaRG (AID 2283502)
# Procedure, shortened: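 Cells were plated and cultured for 48 h, then switched to serum-free induction medium. Chemicals were added at eight half-log concentrations up to 100 uM for 48 h. RNA was then isolated and HSPA1A measured by qRT-PCR with bidirectional curve fitting against DMSO.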
# [16] = read-out: Hypoxia-inducible factor 1-alpha (Homo sapiens) (UniProt Q16665); assay: LTEA_HepaRG_HIF1A: Life Technologies and Expression Analysis (LTEA) Assay for Hypoxia-inducible factor 1 (HIF1A) Trancription factor using HepaRG (AID 2283503)
# Procedure, shortened: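 HIF1A transcript level read by qRT-PCR (ACTB, GAPDH, POLR2A normalization) after 48 h chemical exposure of HepaRG cultures. Eight half-log concentrations, top 100 uM, 0.5% DMSO vehicle, duplicates; bidirectional curve fit against DMSO baseline.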
# [17] = read-out: 3-Hydroxy-3-Methylglutaryl-CoA Synthase 2 (HMGCS2), HMGCS2 (gene 3158); assay: LTEA_HepaRG_HMGCS2: Life Technologies and Expression Analysis (LTEA) Assay for 3-Hydroxy-3-Methylglutaryl-CoA Synthase 2 (HMGCS2) using HepaRG (AID 2283504)
# Procedure, shortened: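 Human HepaRG cells in serum-free induction medium were exposed in duplicate for 48 h to 8-point half-log series from 100 uM top in 0.5% DMSO. HMGCS2 mRNA measured by TaqMan qRT-PCR, normalised to ACTB, GAPDH, POLR2A; bidirectional fit versus DMSO.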
# HGF (gene 3082) = assay: LTEA_HepaRG_HGF: Life Technologies and Expression Analysis (LTEA) Assay for Hepatocyte Growth Facto (HGF) using HepaRG (AID 2283505)
# Procedure, shortened: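 Differentiated HepaRG cells in serum-free induction medium exposed 48 h in duplicate, 8 half-log concentrations from 100 uM in 0.5% DMSO. HGF mRNA by qRT-PCR, normalised to ACTB, GAPDH, POLR2A; bidirectional fitting.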
# Chain of Hypoxia-inducible factor 1-alpha (Homo sapiens) (Q16665 whole entry, looked up): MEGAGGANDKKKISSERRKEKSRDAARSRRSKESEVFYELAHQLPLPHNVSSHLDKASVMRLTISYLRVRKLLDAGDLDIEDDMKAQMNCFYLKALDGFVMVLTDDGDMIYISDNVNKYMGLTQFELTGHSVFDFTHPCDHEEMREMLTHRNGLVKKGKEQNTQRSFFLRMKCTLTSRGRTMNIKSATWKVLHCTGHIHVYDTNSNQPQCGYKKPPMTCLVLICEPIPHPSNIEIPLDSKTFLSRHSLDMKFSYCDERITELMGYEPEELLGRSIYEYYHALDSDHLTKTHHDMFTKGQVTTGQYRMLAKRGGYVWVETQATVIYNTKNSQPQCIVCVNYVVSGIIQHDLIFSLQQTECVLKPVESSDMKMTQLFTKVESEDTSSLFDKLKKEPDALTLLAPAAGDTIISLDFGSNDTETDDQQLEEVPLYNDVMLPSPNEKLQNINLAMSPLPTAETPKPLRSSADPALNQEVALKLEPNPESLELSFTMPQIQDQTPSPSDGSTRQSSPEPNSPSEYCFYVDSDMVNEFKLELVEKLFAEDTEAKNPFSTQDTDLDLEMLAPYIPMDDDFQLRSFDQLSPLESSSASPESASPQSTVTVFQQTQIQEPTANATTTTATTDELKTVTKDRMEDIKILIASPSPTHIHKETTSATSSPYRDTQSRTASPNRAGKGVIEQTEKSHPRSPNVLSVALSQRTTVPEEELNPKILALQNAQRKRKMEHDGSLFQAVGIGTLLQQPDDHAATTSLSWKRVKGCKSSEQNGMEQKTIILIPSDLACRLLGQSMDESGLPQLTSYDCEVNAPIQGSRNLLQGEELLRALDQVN
# Chain of Cytochrome P450 3A7 (Homo sapiens) (P24462 whole entry, looked up): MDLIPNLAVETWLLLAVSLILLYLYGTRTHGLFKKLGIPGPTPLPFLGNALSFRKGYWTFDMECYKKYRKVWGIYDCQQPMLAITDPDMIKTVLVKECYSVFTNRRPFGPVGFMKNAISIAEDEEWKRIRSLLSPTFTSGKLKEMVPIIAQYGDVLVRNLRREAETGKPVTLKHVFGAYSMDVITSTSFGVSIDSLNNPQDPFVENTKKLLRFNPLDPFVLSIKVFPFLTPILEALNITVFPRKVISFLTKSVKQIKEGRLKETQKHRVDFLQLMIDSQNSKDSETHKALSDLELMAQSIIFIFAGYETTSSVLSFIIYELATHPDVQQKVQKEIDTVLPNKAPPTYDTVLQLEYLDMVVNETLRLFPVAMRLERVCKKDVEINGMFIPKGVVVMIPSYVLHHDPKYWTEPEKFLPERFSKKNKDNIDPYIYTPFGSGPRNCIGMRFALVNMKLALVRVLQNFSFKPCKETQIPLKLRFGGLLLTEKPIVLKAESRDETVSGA
# Chain of Cytochrome P450 3A4 (Homo sapiens) (P08684 whole entry, looked up): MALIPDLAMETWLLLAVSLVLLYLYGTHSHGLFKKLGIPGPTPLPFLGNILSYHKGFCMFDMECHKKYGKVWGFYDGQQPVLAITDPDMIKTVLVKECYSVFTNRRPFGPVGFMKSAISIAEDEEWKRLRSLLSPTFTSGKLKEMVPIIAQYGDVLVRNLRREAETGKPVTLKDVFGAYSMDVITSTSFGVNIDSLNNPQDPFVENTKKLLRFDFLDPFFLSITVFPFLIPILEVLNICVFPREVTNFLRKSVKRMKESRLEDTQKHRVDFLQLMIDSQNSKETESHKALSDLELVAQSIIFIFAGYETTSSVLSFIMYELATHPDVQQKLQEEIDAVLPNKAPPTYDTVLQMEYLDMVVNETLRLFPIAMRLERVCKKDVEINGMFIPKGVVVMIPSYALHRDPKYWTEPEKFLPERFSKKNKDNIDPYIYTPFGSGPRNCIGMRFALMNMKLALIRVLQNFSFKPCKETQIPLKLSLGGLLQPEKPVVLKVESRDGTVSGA
structure (smiles),measurement,setting,value
Cc1ccc([N+](=O)[O-])cc1,AC50,CYP4A11 (gene 1579),1.58 µM (active)
same,AC50,[1],1.39 µM (active)
same,outcome,[2],inactive
same,outcome,[3],inactive
same,outcome,[4],inactive
same,outcome,[5],inactive
same,outcome,[6],inactive
same,outcome,CYP3A5 (gene 1577),inactive
same,AC50,[7],10 µM (active)
same,outcome,[8],inactive
same,AC50,[9],17.3 µM (active)
same,outcome,[10],inactive
same,outcome,[11],inactive
same,outcome,[12],inactive
same,outcome,[13],inactive
same,outcome,[14],inactive
same,outcome,[15],inactive
same,outcome,[16],inactive
same,outcome,[17],inactive
same,outcome,HGF (gene 3082),inactive
COC(=O)Nc1nc2ccccc2[nH]1,outcome,CYP4A11 (gene 1579),inactive
same,outcome,[2],inactive
same,outcome,[3],inactive
same,outcome,[4],inactive
same,outcome,[5],inactive
same,outcome,[6],inactive
same,outcome,CYP3A5 (gene 1577),inactive
same,outcome,[7],inactive
same,outcome,[8],inactive
same,outcome,[9],inactive
same,outcome,[10],inactive
same,outcome,[11],inactive
same,outcome,[12],inactive
same,outcome,[13],inactive
same,outcome,[14],inactive
same,outcome,[15],inactive
same,outcome,[16],inactive
same,outcome,[17],inactive
same,outcome,HGF (gene 3082),inactive
Clc1ccc(C(c2ccc(Cl)cc2)C(Cl)(Cl)Cl)cc1,AC50,CYP4A11 (gene 1579),50 µM (active)
same,AC50,[2],50 µM (active)
same,outcome,[3],inactive
same,outcome,[4],inactive
same,AC50,[5],50 µM (active)
same,AC50,[7],50 µM (active)
same,AC50,[8],50 µM (active)
same,outcome,[9],inactive
same,outcome,[10],inactive
same,outcome,[11],inactive
same,AC50,[12],16.7 µM (active)
same,outcome,[13],inactive
same,outcome,[14],inactive
same,AC50,[15],23.3 µM (active)
same,outcome,[16],inactive
same,outcome,[17],inactive
same,outcome,HGF (gene 3082),inactive
OCCOCCO,outcome,CYP4A11 (gene 1579),inactive
same,outcome,[1],inactive
same,outcome,[2],inactive
same,outcome,[3],inactive
same,outcome,[4],inactive
same,outcome,[5],inactive
same,outcome,[6],inactive
same,outcome,CYP3A5 (gene 1577),inactive
same,outcome,[7],inactive
same,outcome,[8],inactive
same,outcome,[9],inactive
same,outcome,[10],inactive
same,outcome,[11],inactive
same,outcome,[12],inactive
same,outcome,[13],inactive
same,outcome,[14],inactive
same,outcome,[15],inactive
same,outcome,[16],inactive
same,outcome,[17],inactive
same,outcome,HGF (gene 3082),inactive
